Laboratory results: publication PMC5540273 (PLoS ONE, 2017)

Columns and labels:
Details in all cases: concentration: 1 μM, replicates: in singlicate; n = 1
PKMYT1 = tested on: PKMYT1
PKN1 = tested on: PKN1
PKN2 = tested on: PKN2
PLK1 = tested on: PLK1
PLK2 = tested on: PLK2
PLK3 = tested on: PLK3
PLK4 = tested on: PLK4
PRKCD = tested on: PRKCD
PRKCE = tested on: PRKCE
PRKCH = tested on: PRKCH
PRKCI = tested on: PRKCI
PRKCQ = tested on: PRKCQ
PRKD1 = tested on: PRKD1
PRKD2 = tested on: PRKD2
PRKD3 = tested on: PRKD3
PRKG1 = tested on: PRKG1
PRKG2 = tested on: PRKG2
PRKR = tested on: T1, PRKR
T1 construct: gene EIF2AK2

PRKX = tested on: PRKX
PRP4 = tested on: PRP4
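Note: KINOMEscan kinase panel screen.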

| Structure (SMILES) | %Inh (PKMYT1) [%] | %Inh (PKN1) [%] | %Inh (PKN2) [%] | %Inh (PLK1) [%] | %Inh (PLK2) [%] | %Inh (PLK3) [%] | %Inh (PLK4) [%] | %Inh (PRKCD) [%] | %Inh (PRKCE) [%] | %Inh (PRKCH) [%] | %Inh (PRKCI) [%] | %Inh (PRKCQ) [%] | %Inh (PRKD1) [%] | %Inh (PRKD2) [%] | %Inh (PRKD3) [%] | %Inh (PRKG1) [%] | %Inh (PRKG2) [%] | %Inh (PRKR) [%] | %Inh (PRKX) [%] | %Inh (PRP4) [%] |
| --- | --- | --- | --- | --- | --- | --- | --- | --- | --- | --- | --- | --- | --- | --- | --- | --- | --- | --- | --- | --- |
| Cl.Nc1ncnc2occ(-c3ccc(NC(=O)Nc4cc(C(F)(F)F)ccc4F)cc3)c12 [SB-707548] | 0 | 0 | 0 | 5 | 98.8 | 98 | 35 | 27 | 10 | 1 | 25 | 15 | 0 | 20 | 29 | 11 | 7 | 28 | 9 | 8 |
| O=C(NCCNc1ccnc(Nc2ccc(F)cc2)n1)c1cc2ccccc2s1 [GSK1379874] | 0 | 0 | 0 | 0 | 0 | 0 | 0 | 0 | 5 | 17 | 0 | 0 | 5 | 0 | 0 | 0 | 0 | 0 | 4 | 49 |
| O=C(Nc1cccc(-c2nn3ncccc3c2-c2ccnc(Nc3cccc(C(F)(F)F)c3)n2)c1)c1c(F)cccc1F [GSK299495] | 9 | 0 | 0 | 0 | 0 | 2 | 0 | 0 | 14 | 16 | 19 | 49 | 16 | 0 | 14 | 0 | 0 | 0 | 0 | 71 |
| Cl.Oc1cccc(Nc2ccnc3cc(-c4ccncc4)ccc23)c1 [GW494601] | 63 | 0 | 0 | 30 | 0 | 0 | 25 | 0 | 7 | 0 | 22 | 0 | 25 | 29 | 17 | 0 | 1 | 21 | 0 | 34 |
| O=C(NCCCN1CCOCC1)c1cccc(Nc2nccc(Nc3ccc(Oc4ccccc4)cc3)n2)c1 [GW663929] | 0 | 16 | 0 | 0 | 0 | 4 | 17 | 0 | 4 | 0 | 12 | 0 | 13 | 25 | 17 | 0 | 5 | 20 | 17 | 21 |
| NS(=O)(=O)c1cccc(-c2ccc3ncc(N4CCOCC4)nc3c2)c1 [GSK1535721] | 1 | 0 | 0 | 0 | 0 | 5 | 15 | 4 | 1 | 8 | 21 | 2 | 0 | 20 | 0 | 0 | 14 | 10 | 0 | 2 |
| COc1cc2c(cc1OCCN1CCN(C)CC1)ncc1c3ccc(C#N)cc3[nH]c21 | 0 | 56 | 25 | 0 | 16 | 16 | 0 | 1 | 0 | 0 | 22 | 17 | 0 | 0 | 10 | 0 | 13 | 30 | 19 | 79 |
| Cn1cc(-c2ccc3c(c2)CCN3C(=O)Cc2ccccc2Cl)c2c(N)ncnc21 [GSK2608885] | 18 | 42 | 31 | 15 | 51 | 86 | 55 | 51 | 7 | 54 | 10 | 83 | 0 | 47 | 54 | 0 | 0 | 0 | 19 | 8 |
| [2H]C([2H])(c1cccc(C(F)(F)F)c1C)n1ccn2c(=O)nc(N3CCOCC3)cc12 [GSK2336394] | 0 | 39 | 0 | 0 | 0 | 0 | 0 | 6 | 2 | 0 | 22 | 9 | 17 | 4 | 27 | 0 | 0 | 0 | 14 | 18 |
| COc1ccc(CNC(=O)NC2CCN(c3ccnc(Nc4ccc(OC)cc4)n3)C2)cc1 (centres unmarked) [GSK1379727] | 2 | 0 | 0 | 0 | 0 | 0 | 0 | 0 | 15 | 17 | 12 | 0 | 0 | 8 | 0 | 0 | 0 | 0 | 11 | 23 |
